Results taken from the supplement of paper PMC12669032.
A number with no mark means an inactive call.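 Rule for the calls: active = AUC reduced over 20% with Padj below 0.05 in at least 2 of 3 replicates; inactive = otherwise.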

tested on: Bacteroides uniformis; assay: growth AUC relative to DMSO control (median of replicates) (fraction); higher = more growth (less inhibition), active = hit call of the paper; settings: 20 µM; 24 h
How it was run: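 Gut bacterial monocultures were grown anaerobically at 37 °C in mGAM from a starting OD600 of 0.05 with 20 µM compound (1% DMSO), in round-bottom 96-well plates under pierced gas-permeable seals, and OD600 was read hourly for 24 h. With the minimum OD set to 0, area under the growth curve was normalised to the plate median of solvent-only wells, or to row and column medians on the industrial chemical plate. Each value is the median of three biological replicates grown on separate days.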

| SMILES | growth AUC |
| --- | --- |
| CCCSC(=O)N(CCC)CCC | 1.02 |
| CCOP(=S)(OCC)SCCSCC | 0.973 |
| Nc1c(Cl)c(Cl)c(Cl)c(Cl)c1Cl | 0.981 |
| N#Cc1c(Cl)cccc1Cl | 0.922 |
| CC(CCl)OP(=O)(OC(C)CCl)OC(C)CCl (mixture of isomers) | 0.958 |
| CNC(=O)/C(=N/OC)c1ccccc1Oc1ccccc1 | 0.997 |
| Clc1c(Cl)c(Cl)c(Cl)c(Cl)c1Cl | 0.992 |
| C#CC(C)(C)NC(=O)c1cc(Cl)cc(Cl)c1 | 0.96 |
| CNC(=O)Oc1cc(C)c(SC)c(C)c1 | 0.989 |
| C[N+](C)(C)CCCl.[Cl-] | 1.01 |
| CC(C)(C)c1cc([N+](=O)[O-])cc([N+](=O)[O-])c1O | 0.876 |
| CCOP(=S)(OCC)SCSc1ccc(Cl)cc1 | 0.943 |
| O=S(=O)(c1ccc(Cl)cc1)c1cc(Cl)c(Cl)cc1Cl | 0.903 |
| CCOCCN(C(=O)CCl)C(=C(C)C)c1ccccc1 | 0.944 |
| CC(C)(O)C(Cl)(Cl)Cl.CC(C)(O)C(Cl)(Cl)Cl.O | 1.02 |
| Nc1cnn(-c2ccccc2)c(=O)c1Cl | 0.997 |
| CC(C)=CC1C(C(=O)OCN2C(=O)C3=C(CCCC3)C2=O)C1(C)C (centres undefined) | 0.97 |
| O=P(OCCCl)(OCCCl)OCCCl | 0.874 |
| COCc1c(F)c(F)c(COC(=O)[C@@H]2[C@@H](C=C(Cl)Cl)C2(C)C)c(F)c1F | 0.969 |
